Vaccinia Venus – qHTS for Stage-Specific Inhibitors of Vaccinia Orthopoxvirus: Venus Reporter Primary qHTS; Potency, µM (titrated, usually from 36.5 µM), inactives show top-dose activity change, negative = inhibition, most hits filed as inhibitors; AID 720580, 2013; 330,000 compounds, 0.46% hits; Vaccinia virus Venus reporter expression, fluorescence; calls by dose curve; tested in A549 cells; also: potency is read from the fitted curve at half-maximal effect; nearly all actives have a fitted effect of over 30% in size
LASV entry inh – qHTS for Inhibitors of binding or entry into cells for Lassa Virus; AID 540256, 2011; Lassa virus pseudotype entry inhibition, cell reporter; Potency, µM (doses to about 37.9 µM), inactives show at the top dose activity change, negative = inhibition, hits mostly inhibitors; 300,000 compounds, 1.2% hits; calls by dose curve; tested in HEK293 cells; also: potency is read from the fitted curve at half-maximal effect; nearly all actives have a fitted effect of over 50% in size
HCMV inh – qHTS Assay for inhibitors of the human cytomegalovirus (HCMV); HFF cells, HCMV-luciferase reporter, 72 h; hits give low values; activity change, negative = inhibition, % at 57.5 µM; 410,000 compounds, 4.5% hits; in the data active = activity change below about -60%; inconclusive = no clear call, values can overlap the other calls; inactive = above about -39%
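HFF cells seeded 16 h at 37C, treated with compounds, infected with luciferase-reporter HCMV at MOI 1 PFU/cell; luciferase read at 72 h post infection, normalized to buffer-only and Salinomycin controls.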
FMDV antiviral – High Throughput Screening for Foot and Mouth Disease Virus Antivirals; Potency, µM (top dose mostly 57.9 µM), for inactives: top-dose activity change, negative = inhibition, usual class: inhibitors; 410,000 compounds, 1.2% hits; AID 1159524, 2015; FMDV antiviral cell-based qHTS; calls by dose curve; tested in HEK293T cells; also: read-out not given here; potency is read from the fitted curve at half-maximal effect; nearly all actives have a fitted effect of over 45% in size
Marburg entry inh – qHTS for inhibitors of binding or entry into cells for Marburg Virus; Marburg virus pseudotyped entry inhibition, cell reporter; Potency, µM (titrated, usually from 37.8 µM), without a hit: at the highest dose activity change, negative = inhibition, actives largely listed as inhibitors; 300,000 compounds, 1.8% hits; calls by dose curve; tested in HEK293 cells; also: potency is read from the fitted curve at half-maximal effect
Vaccinia mCherry – qHTS for Stage-Specific Inhibitors of Vaccinia Orthopoxvirus: mCherry Reporter Primary qHTS. AID 720579, 2013. Vaccinia virus mCherry reporter infection, fluorescence. 310,000 compounds, 0.63% hits. Potency, µM (highest dose often 36.5 µM), for inactives: at the top dose activity change, negative = inhibition, hits mostly inhibitors; calls by dose curve; tested in A549 cells; also: potency is read from the fitted curve at half-maximal effect; nearly all actives have a fitted effect of over 35% in size
Active calls of the source: *; i = inactive; u = inconclusive; x = no result shown; ! = a repeat was not active; [ ] = dose if it differs, or a comment. Sampled rows, rich in hits. Any-hit rate of the full collection: about 6.5%. % is scaled to controls: 0 for no effect and ±100 for the full control effect.

SMILES | Vaccinia Venus | LASV entry inh | HCMV inh | FMDV antiviral | Marburg entry inh | Vaccinia mCherry
CC1CCN(C(=O)NC(=O)c2ccccc2)CC1 | x | x | -14 | 2% | x | x
COc1ccc(OC)c(/C=N/NC(=O)c2cc3c(OC)cccc3[nH]2)c1 | -18%[7.34 µM] | 3% | -17 | -27% | 10µM* | -12%[7.34 µM]
CC1(C)CC(=O)C2=C(C1)O[C@@]1(CCCCN3C(=O)c4ccccc4C3=O)Cc3c(ccc4ccccc34)[C@H]2O1 | x | x | x | x | -27%[14.2 µM] | x
O=S(=O)(c1ccc(-c2ccccc2)cc1)N1CCCCC1 | 3% | -14% | 17 | -6% | 5% | -9%
COc1ccc(NC(=O)c2oc3ccccc3c2NC(=O)Cc2coc3cc(C)ccc23)cc1 | -22% | -13%[46.1 µM] | 57 | 40% | 9%[46.1 µM] | -15%
C/C(CCN1CCc2nc(-c3ccccc3)c(-c3ccccc3)cc2C1)=N\OC[C@@H](O)[C@H]1O[C@@H]2OC(C)(C)O[C@@H]2[C@H]1O | x | x | x | x | 26%[14.2 µM] | x
CN(C)S(=O)(=O)N1CCC(Oc2ccc(C(=O)NCC(C)(C)CO)cc2)CC1 | -12% | 1% | -64* | 4% | -19%[46.1 µM] | -16%
CCOC(=O)C1CCCN(Cc2c(F)cccc2Cl)C1 (stereo not drawn) | x | 2% | -75* | -8% | -3% | x
O=C(CSc1nc2ccccc2o1)Nc1nc2c(s1)CCCC2 | x | x | -86* | u | x | x
C[C@@H]1CN([C@H](C)CO)C(=O)c2cc(NC(=O)Nc3ccc(C(F)(F)F)cc3)ccc2O[C@H]1CN(C)S(=O)(=O)c1ccc(Cl)cc1 | -26% | x | -76* | -21% | x | -9%
CC(C)(C)NC[C@H](O)COc1cccc2c1CCCC2=O | -9% | x | -7 | -1% | x | 0%
Cc1cccc(CSC(=N)N)c1 | -17% | -26% | -63* | 0% | u | i
CCNc1nc(NCC)n2c(SCC(=O)Nc3cccc(Cl)c3)nnc2n1 | u | u | x | -21% | -10% | u
C[C@@H]1CC=C[C@H]2[C@H]1C(=O)N(Cc1ccccc1)[C@H]2c1ccc2ccccc2c1Br | u | x | u | 18µM* | x | -27%
CCOC(=O)c1c(-c2ccc(F)cc2)csc1NC(=O)CCN1CCOCC1 | -15% | -25% | 36 | -13% | 10% | -9%
O=[N+]([O-])c1ccc(OCC(O)CN(C2CCCCC2)C2CCCCC2)cc1 (stereo not drawn) | -19% | -14% | -1 | u | u | i
COc1ccccc1-c1noc(CCCC(=O)Nc2cc(C)ccc2C)n1 | -6% | -5%[46.1 µM] | -7 | -21% | -7%[46.1 µM] | -9%
CCOC1=C2[C@H](c3ccccc3)N(S(=O)(=O)c3ccc(C)cc3)[C@H](C(C)C)[C@H]2C(C#N)(C#N)C(C#N)(C#N)C1 | x | x | -76* | x | x | x
COc1ccc(C)cc1NC(=O)C(=O)NCCc1csc2nc(-c3ccccc3F)nn12 | 10% | 3%[46.1 µM] | 7 | -14% | x | 0%
COC(=O)C1=C(C)NC(C)=C(C(=O)OC(C)(C)CN(C)CCC(c2ccccc2)c2ccccc2)C1c1cccc([N+](=O)[O-])c1 (stereo not drawn) | x | 8.2µM* | x | x | u | x
O=C(c1cccc(S(=O)(=O)N2CCc3ccccc3C2)c1)N1CCN(c2ccccc2)CC1 | -28% | 16µM* | 2 | u | u | -9%
Cc1ccc(/C=C2\Oc3cc(OC(=O)N4CCOCC4)ccc3C2=O)cc1 | -5% | 6% | 45 | 14% | 3% | -13%
COC(=O)c1ccc(Cn2cc(/C=C\[N+](=O)[O-])c3ccccc32)o1 | -2% | u | -16 | 40µM* | u | i
O=[N+]([O-])c1cnn(-c2nc(-c3ccccc3)cc(C(F)(F)F)n2)c1 | -8% | 17%[46.1 µM] | -76* | -17% | u | -5%
CCC1CN(C(=O)Nc2cccc3c2CCCC3)c2cc(C)ccc2O1 (stereo not drawn) | -5% | 7%[46.1 µM] | u | -17% | x | 12%
CCNC(=O)CSc1nnc(-c2cccc(S(=O)(=O)N(CC)CC)c2)n1CCc1ccccc1 | x | -21% | -21 | 0% | 17% | x
CCCCNC(=O)c1ccc(CNc2c(N3CCC(C(=O)OCC)CC3)c(=O)c2=O)cc1 | -5% | -3% | -61*! | -4% | u | i
COc1ccccc1C(c1c(O)cc(C)n(Cc2ccco2)c1=O)N1CCCCC1 (stereo not drawn) | -8% | -3%[46.1 µM] | -2 | -15% | x | -16%

Assay outcomes: PubChem BioAssay, National Center for Advancing Translational Sciences (NCATS)
